Among the data in PubChem BioAssay (NCI) are growth values, retold here.

This is part of a sample that, as a whole, favours compounds with a hit. Of some 83,000 tested, about 20% had one in any assay.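 In brief: 96-well plates, 48 h treatment, single concentration, percent growth endpoint.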 Values without a mark were called inactive. Calls of active or inactive are those of the source. How the source made its calls: active means growth percent below 10; inactive means the rest.

Among the test systems are HCT-15 colon; SNB-19 CNS; U251 CNS; PC-3 prostate; SK-MEL-5 melanoma; UACC-62 melanoma; LOX IMVI melanoma; SK-MEL-28 melanoma; SK-MEL-2 melanoma; EKVX NSCLC; SN12C renal; UO-31 renal; TK-10 renal; ACHN renal; CAKI-1 renal; A498 renal; CCRF-CEM leukemia; MOLT-4 leukemia; SNB-75 CNS.
Holding throughout (test): NCI-60 one-dose screen, 48 h (100 = growth as untreated, 0 = no growth, -100 = all killed)
Holding throughout (conditions): 10 µM unless noted

As for `COc1cc(/C=C/C(=O)c2ccc(Nc3ncnc4ccccc34)cc2)cc(OC)c1`, the growth was 45.7% in the assay on HCT-15 colon; 62% in the assay on SNB-19 CNS; 34.2% in the assay with U251 CNS; 43.9% in the assay on PC-3 prostate; 90.8% with SK-MEL-5 melanoma; 76.9% with UACC-62 melanoma. Moreover, the growth in the assay on LOX IMVI melanoma is 5.65% (active); in the assay on SK-MEL-28 melanoma it was 86.3%; in the assay on SK-MEL-2 melanoma, 112%; in the assay on EKVX NSCLC, 79.3%; with SN12C renal, 71.3%; with UO-31 renal it was 51.2%. The growth with TK-10 renal was 79.1%; with ACHN renal, 76.8%; in the assay on CAKI-1 renal it was 69.3%; in the assay on A498 renal, 85.9%; in the assay with CCRF-CEM leukemia it was 20.6%; in the assay on MOLT-4 leukemia, 19.1%.
In the case of `COc1cccc(-c2nc3occn3c2-c2ccnc(NCCCNS(=O)(=O)c3cccc(F)c3)n2)c1`, the growth in the assay on HCT-15 colon was 83.4%; in the assay on SNB-75 CNS it was 117%; in the assay on SNB-19 CNS, 109%; in the assay on U251 CNS, 111%; in the assay on PC-3 prostate, 79.4%; in the assay on SK-MEL-5 melanoma it was 48.2%. Moreover, the growth is 45.2% in the assay with UACC-62 melanoma; 86.5% in the assay on LOX IMVI melanoma; 89.5% in the assay on SK-MEL-28 melanoma; 90.2% in the assay on SK-MEL-2 melanoma; 79.8% with EKVX NSCLC; 87.7% in the assay on SN12C renal. Besides, the growth in the assay on UO-31 renal was 69.8%; in the assay with TK-10 renal, 131%; in the assay on ACHN renal, 84.5%; in the assay on CAKI-1 renal it was 78.2%; in the assay with CCRF-CEM leukemia, 81.3%; in the assay with MOLT-4 leukemia, 67.7%.
Take `COc1cc(Nc2cc(O)c3c(=O)cc(-c4ccccc4)oc3c2)cc(OC)c1`: the growth in the assay with HCT-15 colon is 25%; in the assay on SNB-75 CNS it was -9.05% (active); in the assay with SNB-19 CNS, 43.1%; in the assay with U251 CNS, 22.8%; in the assay with PC-3 prostate, 27.8%; in the assay on SK-MEL-5 melanoma, 28.6%. Also, the growth was 42.5% in the assay on UACC-62 melanoma; 41.7% in the assay with LOX IMVI melanoma; 68.5% in the assay on SK-MEL-28 melanoma; 13.2% in the assay on SK-MEL-2 melanoma; 38.2% in the assay with EKVX NSCLC; 44.3% in the assay on SN12C renal. The growth is 40.3% in the assay on UO-31 renal; 44% with TK-10 renal; 48.3% with ACHN renal; 47.2% in the assay with CAKI-1 renal; -4.73% (active) in the assay on A498 renal; 10.8% in the assay with CCRF-CEM leukemia. Further, the growth in the assay on MOLT-4 leukemia is 24.6%.
For `CCC(=O)c1ccc(O)c(OC)c1`, the growth was 111% in the assay with HCT-15 colon; 100% in the assay with SNB-75 CNS; 95.9% with SNB-19 CNS; 93.9% in the assay with U251 CNS; 92.4% in the assay with PC-3 prostate; 98.6% in the assay on SK-MEL-5 melanoma. The growth was 95.5% with UACC-62 melanoma; 102% with LOX IMVI melanoma; 97.8% with SK-MEL-28 melanoma; 103% in the assay with SK-MEL-2 melanoma; 114% in the assay on EKVX NSCLC; 94.9% in the assay on SN12C renal. The growth is 101% with UO-31 renal; 99.2% in the assay on TK-10 renal; 103% in the assay on ACHN renal; 100% in the assay on CAKI-1 renal; 91% with CCRF-CEM leukemia; 101% in the assay on MOLT-4 leukemia.
As for `CCCCCCCCCCCCCCCCCCOc1ccccc1N`, the growth in the assay with HCT-15 colon is 85.6%; in the assay with SNB-75 CNS, 82.8%; in the assay on SNB-19 CNS, 87.1%; in the assay on U251 CNS it was 50.3%; in the assay with PC-3 prostate, 21.3%; with SK-MEL-5 melanoma it was 98.2%. The growth in the assay with UACC-62 melanoma was 88.5%; in the assay on LOX IMVI melanoma it was 38.6%; with SK-MEL-28 melanoma it was 96.9%; with SK-MEL-2 melanoma it was 86.3%; in the assay with SN12C renal, 27.8%; in the assay with UO-31 renal it was -37% (active). Further, the growth is 103% in the assay on TK-10 renal; 97.8% with ACHN renal; 67.8% in the assay on CAKI-1 renal; 61.8% in the assay with A498 renal; 11% in the assay with CCRF-CEM leukemia; 22.9% in the assay on MOLT-4 leukemia.
With `COc1cccc(CCC(=O)c2cc3c(N)c(C(=O)Nc4cccc(Cl)c4C)sc3nc2C)c1`, the growth with HCT-15 colon was 13.8%; in the assay on SNB-75 CNS it was -14.5% (active); in the assay on SNB-19 CNS it was 24.1%; with U251 CNS, 16.7%; in the assay on PC-3 prostate, 18.8%; in the assay on SK-MEL-5 melanoma it was 3.62% (active). In addition, the growth in the assay with UACC-62 melanoma was 27%; in the assay on LOX IMVI melanoma, 33.1%; with SK-MEL-28 melanoma it was 44.5%; with SK-MEL-2 melanoma, 36.5%; in the assay with EKVX NSCLC it was 36.2%; in the assay with SN12C renal, 36%. For the same compound, the growth in the assay with UO-31 renal was 30.7%; in the assay on TK-10 renal, 52.9%; with ACHN renal, 32.2%; with CAKI-1 renal, 20.5%; in the assay on A498 renal, -6.77% (active); in the assay on CCRF-CEM leukemia, 8.7% (active). In addition, in the assay on MOLT-4 leukemia, the growth is 16%.
Turning to `CCCC/C(=N\N=C(N)N)c1ccc(F)cc1`, the growth in the assay with HCT-15 colon was 23.4%; in the assay on SNB-75 CNS it was -1.82% (active); in the assay with SNB-19 CNS it was 41.6%; in the assay on U251 CNS it was 32.1%; in the assay on PC-3 prostate it was 26.3%; in the assay on SK-MEL-5 melanoma it was 2.87% (active). Besides, the growth is 45.3% with UACC-62 melanoma; 26.5% in the assay on LOX IMVI melanoma; 54% with SK-MEL-28 melanoma; 44.5% with EKVX NSCLC; 37.5% with SN12C renal; 45.3% with UO-31 renal. In addition, the growth in the assay with ACHN renal is 43.6%; in the assay with CAKI-1 renal, 29.5%; with CCRF-CEM leukemia it was 26.3%; in the assay with MOLT-4 leukemia, 32.4%.
Consider `CC[C@@]12C=CCN3CC[C@]4(c5cc(NC(=O)COc6cc(OCC(=O)Nc7cc8c(cc7OC)N(C)[C@H]7[C@@](O)(C(=O)OC)[C@H](OC(C)=O)[C@]9(CC)C=CCN%10CC[C@]87[C@@H]%109)cc7oc(-c8ccccc8)cc(=O)c67)c(OC)cc5N(C)[C@@H]4[C@](O)(C(=O)OC)[C@H]1OC(C)=O)[C@H]32`, for which the growth with HCT-15 colon was 34.7%; in the assay on SNB-75 CNS, 82.5%; in the assay on SNB-19 CNS, 58.5%; with U251 CNS it was -3.12% (active); in the assay with PC-3 prostate, 23%; in the assay with SK-MEL-5 melanoma it was 103%. For the same compound, the growth was 93.8% with UACC-62 melanoma; 7.97% (active) with LOX IMVI melanoma; 112% in the assay with SK-MEL-28 melanoma; 85.1% in the assay on SK-MEL-2 melanoma; 56.8% with EKVX NSCLC; 49.4% with SN12C renal. Also, the growth in the assay on UO-31 renal is 75.9%; with TK-10 renal, 42.8%; in the assay with ACHN renal it was 85.4%; in the assay on CAKI-1 renal, 46.8%; with A498 renal it was 58.6%; in the assay on CCRF-CEM leukemia, 13.6%. Moreover, in the assay with MOLT-4 leukemia, the growth is 13.1%.
